PNC inhibitor – perinucleolar compartment assembly inhibition. activity change (PNC), negative = inhibition, % at 10 µM. 3.1% of 140,000 active. PC3M PTB-GFP, PNC prevalence imaging, 16 h; stronger effect = lower value;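 active = readout at or below -70, meaning at least 70% loss of cells showing the perinucleolar compartment, a nuclear body marking cancer cells; inconclusive = readout between -30 and a set limit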;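 also: plate controls were DMSO wells for no effect and camptothecin positive control wells for full effect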
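PC3M cells stably expressing PTB-GFP, 750–1000 cells/well, treated 16 h at 37 °C with compound (23 nl of library stock), in duplicate. After paraformaldehyde fixation and Hoechst stain, imaged at 20x; PNC prevalence scored by image analysis.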
ALDH1A1 block – blocks purified human ALDH1A1 activity; P00352; Purified ALDH1A1, NADH fluorescence, propionaldehyde substrate; Potency, µM (highest dose often 75.3 µM), without a hit: at the highest dose activity, negative = inhibition, usual class: inhibitors; 7.3% of 220,000 active; AID 1030;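 also: potency is read from the fitted curve at half-maximal effect; plate controls were no enzyme wells and a reference inhibitor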
HPGD inh – inhibitors of human 15-hydroxyprostaglandin dehydrogenase (HPGD) | AID 894 | P15428 | Potency, µM, inactives show at the highest dose activity change, negative = inhibition, hits mostly inhibitors | 4.3% of 150,000 active | purified HPGD, NADH fluorescence kinetic, PGE2 substrate; also: potency is read from the fitted curve at half-maximal effect
Target sequence (P15428 whole entry, looked up): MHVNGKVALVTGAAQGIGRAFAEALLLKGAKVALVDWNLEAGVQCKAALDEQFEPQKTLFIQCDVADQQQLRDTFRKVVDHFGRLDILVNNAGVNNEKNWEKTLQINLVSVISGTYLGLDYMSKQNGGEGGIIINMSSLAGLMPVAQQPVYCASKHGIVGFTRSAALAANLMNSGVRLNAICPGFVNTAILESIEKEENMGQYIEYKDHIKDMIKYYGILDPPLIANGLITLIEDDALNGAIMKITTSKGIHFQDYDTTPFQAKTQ
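NADH formation kinetics: reaction with 30 uM PGE2 and 1 mM NAD+ (final), 20 nM enzyme, Tris-HCl pH 8 with Tween 20, after 15 min compound preincubation at room temperature. Fluorescence change, last versus first of five reads.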
ALOX12 inhib – inhibitors of human 12-lipoxygenase (ALOX12); P18054; Potency, µM (doses to about 57.1 µM), for inactives: at the highest dose activity change, negative = inhibition, hits mostly inhibitors; purified 12-hLO, xylenol orange hydroperoxide absorbance; AID 1452; 0.12% of 150,000 active; active = well fitted inhibition curve with a large enough effect; inconclusive = small, poorly fitted or top-dose-only effect; also: potency is read from the fitted curve at half-maximal effect; nearly all actives have a fitted effect of over 55% in size
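Purified human 12hLO (150 nM final) was preincubated with compounds for 15 min at room temperature in 25 mM Hepes pH 7.0, 0.01% Triton X-100, then reacted with 40 uM arachidonic acid for 30 min. Hydroperoxide was detected with ferrous iron/xylenol orange.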
Lamin A splicing – modulators of lamin A splicing. Potency, µM (titrated, usually from 46.1 µM), for the others: at the top dose ratio change, negative = inhibition, hits mostly inhibitors. AID 1487. HeLa LMNA splicing GFP/RFP minigene ratio, 48 h. 0.01% of 200,000 active; active = well fitted inhibition curve with a large enough effect in the signal ratio, with a control signal flat, not every such curve was filed as active; inconclusive = small, poorly fitted or top-dose-only effect, or effect the other way, or a change in a side signal; the % refers to the signal ratio; also: potency is read from the fitted curve at half-maximal effect
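S3 HeLa stable clones carrying a lamin A-EGFP splicing minigene plus DsRed2 were seeded at 600 cells/well in Opti-MEM with 2% FBS, pin-dosed and incubated 48 h at 37°C. Acumen cytometry (488 nm) gave the GFP/RFP total-intensity ratio.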
An asterisk follows results filed as active; ? = inconclusive; · = no result shown; [ ] = remark or other dose. Rows were chosen to be rich in hits. Some 10% of all compounds tested hit in one or more screens of this group. Unless noted, calls follow the shape of the dose curve; as a rule, active = well fitted inhibition curve with a large enough effect (not every such curve was filed as active); inconclusive = small, poorly fitted or top-dose-only effect, or another doubt; inactive = no such curve, though single readings can be large or run the other way. Unless noted, % is scaled to controls: 0 for no effect and ±100 for the full control effect.

SMILES	PNC inhibitor	ALDH1A1 block	HPGD inh	ALOX12 inhib	Lamin A splicing
O=C(N/N=C/c1ccco1)c1cc(-c2cccc(Br)c2)nc2ccccc12	0.4	-2.0%	?	-9.1%	?
COc1ccc(N2CCc3c(C)nc4c(OC)cc(OC)cc4c32)cc1	·	-2.1%	·	·	?
CCOc1ccccc1C(=O)Nc1ccc(-n2nncc2-c2ccccc2)cc1	·	·	·	·	-20.1%[46 µM]
CCOc1ccc2nc(SCC(=O)Nc3cc4c(cc3C(C)=O)OCO4)[nH]c2c1	57.2	25.1µM*	-23.8%	-4.7%	5.9%[0.0737 µM]
CCOC(=O)c1nc(NCc2ccc(Cl)cc2)c2c(C)noc2n1	·	·	·	·	-0.3%[46 µM]
CCC(C(=O)NCCN1CCN(C)CC1)n1c(C)c2cnn(-c3ccccc3)c(=O)c2c1C (configuration not stated)	23.9	22.4µM*	-14.0%	-1.7%	0.3%
Cc1cc(N2CCN(C)CC2)nc2ccc(NC(=O)Nc3ccccc3Cl)cc12	·	·	·	·	-21.2%[46 µM]
CCCCCNC(=O)c1ccccc1SC	-4.1	8.4%	14.1µM*	-3.9%	8.9%
COc1ccc(N)cc1C#N	24.0	?	-14.0%	4.9%	3.8%
O=C(CN1CCN(c2ccccc2O)CC1)Nc1cccnc1Cl	·	-9.3%	·	·	3.2%[46 µM]
Cc1sc2nc3c(C(=O)N4CCCC4)cc(C(=O)c4ccccc4O)cn3c(=O)c2c1C	·	20µM*	·	·	?
Cc1cccc(CNc2ncncc2-c2cccc(NS(C)(=O)=O)c2)c1	·	?	15.8µM*	-5.3%	?
O=C(CSc1nnnn1-c1ccccc1)N1CCCc2ccccc21	-4.9	7.94µM*	-7.2%	4.5%	4.0%
CCS(=O)(=O)Nc1ccc(C(=O)c2ccccc2)cc1	-22.6	-10.4%	0.282µM*	-3.2%	?
CN1CCN(c2nc3ccccc3nc2C(C#N)C(=O)OC2CCCCC2)CC1 (configuration not stated)	-22.9	15.8µM*	-10.1%	-3.0%	-8.6%
O=C(CN1CCN(Cc2ccccc2)CC1)N=Nc1c(O)[nH]c2ccccc12	-14.4	10.9%	-4.9%	1.3%	10.4%
c1ccc2c(c1)CCCC2C1=NCCN1 (configuration not stated)	18.3	-1.3%	-2.4%	-12.0%	-6.9%
COC(CNC(=O)c1ccc2c(c1)nc(C)n2-c1ccc(F)c(F)c1)OC	-91.0*	-4.8%	11.2µM*	-2.4%	2.8%
CCOC(=O)c1c(C)nn(Cc2cccc(Cl)c2)c1N	?	6.6%	28.2µM*	-5.8%	?
Cc1cc(Cl)ccc1OCCCC(=O)N1CCCCC1	-8.8	-13.7%	6.31µM*	-1.2%	17.9%
COC(=O)c1ccccc1S(=O)(=O)N1CCc2nc(-c3ccc(OC)cc3C)c3c(c2C1)CO[C@@H](c1ccccc1)C3	·	3.98µM*	-1.9%	-3.3%[11.4 µM]	-5.1%[9.22 µM]
CC(C)CN(C(=O)COC(=O)c1ccc2c(c1)NC(=O)CS2)C1CCS(=O)(=O)C1 (configuration not stated)	?	39.8µM*	?	-4.3%	14.3%
CCOc1ccc(NC(=O)CN2CCSc3ccc(S(=O)(=O)N4CCCC4)cc32)cc1	·	·	·	·	10.7%[46 µM]
COCCn1c(C)cc(/C=C2/NC(=O)N(c3ccc(Cl)cc3)C2=O)c1C	-113.8*	-7.0%	-20.7%	-0.9%	?
Cc1ccc(N2CC(O)(c3cccs3)[N+]3=C2CCCC3)cc1 (configuration not stated)	·	6.6%	·	·	·
SMILES	PNC inhibitor	ALDH1A1 block	HPGD inh	ALOX12 inhib	Lamin A splicing
O=C(/C=C/N1CCOCC1)c1ccc(-c2ccccc2)cc1	-15.7	?	28.2µM*	?	17.9%
CCOc1ccc(NC(=O)CSc2nccn2Cc2ccco2)cc1	·	·	·	·	9.4%[46 µM]
CCCCC1=CC2=C(OC(C)=O)C(=O)C(C)(OC(=O)c3ccc(Cl)nc3)C(=O)C2=CO1 (configuration not stated)	·	13.3%	-7.3%	-3.3%	·
Cc1ccc(-c2nnc(NCc3ccccc3)c3ccccc23)cc1	?	6.4%	3.16µM*	2.5%	-19.1%
COc1ccc(N2C=C3C(=O)C(C)(OC(=O)CCc4ccccc4)C(=O)C=C3C=C2c2ccc(C#N)cc2)cc1 (configuration not stated)	·	2.9%[13.5 µM]	-6.1%	2.4%[11.4 µM]	4.5%[9.22 µM]
COc1ccc(S(=O)(=O)NC(C)(C)C)cc1-c1nnc2c3ccccc3c(C)nn12	35.9	5.9%	-28.8%	4.0%	5.5%[46 µM]
O=C(NC1CCCC1)c1csc2c1CCCC2	1.8	?	15.8µM*	-6.8%	18.3%

Screens as filed in PubChem.
